# The full list was thinned out, with the strongest signals kept by preference.
# B1: Eosinophil cationic protein (ECP) (Homo sapiens), P12724 (protein)
# chain: MVPKLFTSQICLLLLLGLMGVEGSLHARPPQFTRAQWFAIQHISLNPPRCTIAMRAINNYRWRCKNQNTFLRTTFANVVNVCGNQSIRCPHNRTLNNCHRSRFRVPLLHCDLINPGAQNISNCTYADRPGRRFYVVACDNRDPRDSPRYPVVPVHLDTTI
# Legend:
# Experiment in all cases: glycan array binding signal (z-score within array); higher = stronger binding
# Conditions in all cases: glycan notation: IUPAC condensed, linker removed
# [1] = target: Man(a1-2)Man(a1-3)[Man(a1-2)Man(a1-6)]Man(a1-6)[Man(a1-2)Man(a1-2)Man(a1-3)]Man
# In short: (§1)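 Columns mapping to the same glycan were averaged after glycan names were converted to IUPAC-condensed notation. The data come from 3228 arrays in the Consortium for Functional Glycomics database, limited to those with an available protein sequence. Binding is reported as a within-array Z-score averaged across arrays of one protein sequence and across linkers.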
# [2] = target: Man(a1-2)Man(a1-3)[Man(a1-2)Man(a1-6)]Man(a1-6)[Man(a1-2)Man(a1-2)Man(a1-3)]Man(b1-4)GlcNAc(b1-4)GlcNAc
# In short: as §1
# [3] = target: Man(a1-2)Man(a1-6)[Man(a1-3)]Man(a1-6)[Man(a1-2)Man(a1-2)Man(a1-3)]Man(b1-4)GlcNAc(b1-4)GlcNAc
# In short: as §1
# [4] = target: Neu5Ac(a2-3)Gal(b1-3)[Neu5Ac(a2-6)]GalNAc
# In short: as §1
# [5] = target: Neu5Ac(a2-3)Gal(b1-4)GlcNAc(b1-6)[Neu5Ac(a2-3)Gal(b1-3)]GalNAc
# In short: as §1
# Neu5Ac(a2-6)Gal(b1-4)Glc = target: Neu5Ac(a2-6)Gal(b1-4)Glc
# In short: as §1
# [6] = target: Neu5Ac(a2-6)Gal(b1-4)GlcNAc(b1-2)Man(a1-3)[Man(a1-6)]Man(b1-4)GlcNAc(b1-4)GlcNAc
# In short: as §1
binder,measurement,setting,value
B1,glycan array binding signal (z-score),[1],-0.174
same,glycan array binding signal (z-score),[2],-0.101
same,glycan array binding signal (z-score),[3],0.498
same,glycan array binding signal (z-score),[4],-0.097
same,glycan array binding signal (z-score),[5],-0.004
same,glycan array binding signal (z-score),Neu5Ac(a2-6)Gal(b1-4)Glc,0.151
same,glycan array binding signal (z-score),[6],-0.018

# — the supplement of paper PMC8728848
